Activity calls are given as the source filed them. The calls were made as follows: active = hit-call score of the fitted dose curve at least 0.9, where 1 is the maximum; inactive = score below 0.9.

Common to all, as to details: mRNA level, 48 h; actives raise or lower the signal
Read-out in assay [1]: Glutathione S-Transferase (GSTA2), GSTA2 (gene 2939)
Briefly: LTEA_HepaRG_GSTA2: Life Technologies and Expression Analysis (LTEA) Assay for Glutathione S-Transferase (GSTA2) using HepaRG (AID 2283497). In short, it runs like this: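 Oxidative-stress marker GSTA2 is quantified by TaqMan qRT-PCR in HepaRG cultures treated 48 h across an eight-point range to 100 uM. Expression is normalized to endogenous controls and compared with 0.5% DMSO vehicle.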

Read-out in assay [2]: Glutamate-cysteine ligase catalytic (GCLC), GCLC (gene 2729)
Briefly: LTEA_HepaRG_GCLC: Life Technologies and Expression Analysis (LTEA) Assay for Glutamate-cysteine ligase catalytic (GCLC) using HepaRG (AID 2283498). In short, it runs like this: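 Oxidative-stress marker GCLC is measured as mRNA change in human HepaRG liver cells after 48 h chemical treatment in 0.5% DMSO, eight concentrations from 100 uM. Activity is fitted bidirectionally against vehicle.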

Read-out in assay [3]: growth arrest and DNA damage 45 (GADD45G), GADD45G (gene 10912)
Briefly: LTEA_HepaRG_GADD45G: Life Technologies and Expression Analysis (LTEA) Assay for growth arrest and DNA damage 45 (GADD45G) using HepaRG (AID 2283499). In short, it runs like this: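 Differentiated human HepaRG cells in serum-free induction medium were exposed for 48 h to 8 half-log concentrations up to 100 uM in 0.5% DMSO, in duplicate. GADD45G mRNA was measured by TaqMan qRT-PCR, normalised to ACTB, GAPDH and POLR2A, and fitted bidirectionally against DMSO.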

Read-out in assay [4]: Glutamate-cysteine ligase regulatory (GCLM), GCLM (gene 2730)
Kind of assay: LTEA_HepaRG_GCLM: Life Technologies and Expression Analysis (LTEA) Assay for Glutamate-cysteine ligase regulatory (GCLM) using HepaRG (AID 2283500). In short, it runs like this:
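HepaRG, 48 h dosing, 100 uM top, half-log x8, 0.5% DMSO vehicle. Readout: GCLM mRNA by TaqMan qRT-PCR, housekeeping-normalized (ACTB/GAPDH/POLR2A). Curves fit bidirectionally vs DMSO baseline.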

Read-out in assay [5]: Heat shock 70 kDa protein 1 (HSPA1A), gene 3303
Briefly: LTEA_HepaRG_HSPA1A: Life Technologies and Expression Analysis (LTEA) Assay for Heat shock 70 kDa protein 1 (HSPA1A) using HepaRG (AID 2283502). In outline:
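HepaRG, 48 h exposure, 8-pt half-log CRC from 100 uM in 0.5% DMSO, duplicates. Readout: TaqMan qRT-PCR of HSPA1A mRNA, housekeeping-normalized (ACTB/GAPDH/POLR2A). Bidirectional fit vs 0.5% DMSO baseline.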

Read-out in assay [6]: Hypoxia-inducible factor 1-alpha (Homo sapiens) (UniProt Q16665)
Kind of assay: LTEA_HepaRG_HIF1A: Life Technologies and Expression Analysis (LTEA) Assay for Hypoxia-inducible factor 1 (HIF1A) Trancription factor using HepaRG (AID 2283503). In short, it runs like this:
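Gain- or loss-of-signal HIF1A mRNA changes are fitted against a DMSO baseline. HepaRG cultures receive eight concentrations, highest 100 uM, for 48 h in serum-free induction medium with 0.5% DMSO.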

Read-out in assay [7]: 3-Hydroxy-3-Methylglutaryl-CoA Synthase 2 (HMGCS2), HMGCS2 (gene 3158)
Briefly: LTEA_HepaRG_HMGCS2: Life Technologies and Expression Analysis (LTEA) Assay for 3-Hydroxy-3-Methylglutaryl-CoA Synthase 2 (HMGCS2) using HepaRG (AID 2283504). In short, it runs like this: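 Differentiated human HepaRG cells were exposed in duplicate for 48 h in serum-free induction medium to eight concentrations (top 100 uM, half-log steps, 0.5% DMSO). HMGCS2 mRNA was quantified by TaqMan qRT-PCR, normalised to ACTB, GAPDH and POLR2A, then fitted bidirectionally against DMSO.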

Read-out in another assay: HGF (gene 3082)
Kind of assay: LTEA_HepaRG_HGF: Life Technologies and Expression Analysis (LTEA) Assay for Hepatocyte Growth Facto (HGF) using HepaRG (AID 2283505). In outline: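 Differentiated human HepaRG cells in serum-free induction medium were exposed in duplicate for 48 h to eight concentrations (top 100 uM, half-log steps, 0.5% DMSO). HGF mRNA was quantified by qRT-PCR, normalized to ACTB, GAPDH and POLR2A.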

Read-out in assay [8]: Insulin Like Growth Factor 1 (IGF1), IGF1 (gene 3479)
Briefly: LTEA_HepaRG_IGF1: Life Technologies and Expression Analysis (LTEA) Assay for Insulin Like Growth Factor 1 (IGF1) using HepaRG (AID 2283506). In outline: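 qRT-PCR readout of IGF1 mRNA, normalized to three housekeeping genes, after 48 h chemical exposure of HepaRG cells. Concentrations: 8-point half-log series, top 100 uM, 0.5% DMSO vehicle. Gain or loss fitted against DMSO baseline.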

Read-out in assay [9]: Intercellular Adhesion Molecule 1 (ICAM1), ICAM1 (gene 3383)
Briefly: LTEA_HepaRG_ICAM1: Life Technologies and Expression Analysis (LTEA) Assay for Intercellular Adhesion Molecule 1 (ICAM1) using HepaRG (AID 2283507). In outline: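 Differentiated HepaRG cells in serum-free induction medium were exposed in duplicate for 48 h to eight half-log concentrations up to 100 uM in 0.5% DMSO. Transcript levels were measured by qRT-PCR normalized to ACTB, GAPDH and POLR2A; bidirectional fits relative to DMSO.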

Read-out in assay [10]: Insulin-like growth factor-binding protein 1 (IGFBP1), IGFBP1 (gene 3484)
Briefly: LTEA_HepaRG_IGFBP1: Life Technologies and Expression Analysis (LTEA) Assay for Insulin-like growth factor-binding protein 1 (IGFBP1) using HepaRG (AID 2283508). In outline:
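Differentiated human HepaRG cells in serum-free induction medium were exposed in duplicate for 48 h to eight concentrations, top 100 uM with half-log dilutions, in 0.5% DMSO. Transcript levels came from qRT-PCR normalised to ACTB, GAPDH and POLR2A, fitted bidirectionally against DMSO.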

Read-out in assay [11]: Interleukin 6 (IL6), IL6 (gene 3569)
Kind of assay: LTEA_HepaRG_IL6: Life Technologies and Expression Analysis (LTEA) Assay for Interleukin 6 (IL6) using HepaRG (AID 2283509). In short, it runs like this: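 Changes in IL6 mRNA, up or down relative to 0.5% DMSO controls, were derived from concentration-response curves in human HepaRG cells treated for 48 h at up to 100 uM, with ACTB, GAPDH and POLR2A as normalizers.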

Read-out in assay [12]: Interleukin 6 Receptor (IL6R), IL6R (gene 3570)
Kind of assay: LTEA_HepaRG_IL6R: Life Technologies and Expression Analysis (LTEA) Assay for Interleukin 6 Receptor (IL6R) using HepaRG (AID 2283510). In short, it runs like this: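 HepaRG, 48 h exposure, 8-pt half-log series, top 100 uM, 0.5% DMSO vehicle, duplicates. Read-out: TaqMan qRT-PCR of IL6R transcript, housekeeping-gene normalized. Gain or loss fitted relative to DMSO baseline.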

Read-out in assay [13]: Potassium channel subfamily K member 1 (KCNK1), KCNK1 (gene 3775)
Briefly: LTEA_HepaRG_KCNK1: Life Technologies and Expression Analysis (LTEA) Assay for Potassium channel subfamily K member 1 (KCNK1) using HepaRG (AID 2283511). In short, it runs like this: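 Human HepaRG cultures receive test chemicals for 48 h in 0.5% DMSO, top concentration 100 uM with half-log dilutions. Induction or suppression of KCNK1 mRNA relative to DMSO is derived by bidirectional fitting of qRT-PCR data.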

Read-out in assay [14]: Keratin 19 (KRT19), KRT19 (gene 3880)
Briefly: LTEA_HepaRG_KRT19: Life Technologies and Expression Analysis (LTEA) Assay for Keratin 19 (KRT19) using HepaRG (AID 2283512). In outline: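 Differentiated human HepaRG cells, plated 48 h, were exposed in duplicate for 48 h in serum-free induction medium to eight half-log concentrations up to 100 uM in 0.5% DMSO. KRT19 mRNA was quantified by qRT-PCR, normalized to ACTB, GAPDH and POLR2A, and fitted bidirectionally versus DMSO.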

Read-out in assay [15]: JUN Transcription Factor, JUN (gene 3725)
Briefly: LTEA_HepaRG_JUN: Life Technologies and Expression Analysis (LTEA) Assay for JUN Transcription Factor using HepaRG (AID 2283513). In short, it runs like this:
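HepaRG, 48 h exposure, 8-pt half-log series top 100 uM, 0.5% DMSO, duplicate. JUN mRNA by qRT-PCR (Fluidigm), housekeeping-normalized (ACTB/GAPDH/POLR2A); bidirectional curve fit vs DMSO baseline.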

Read-out in assay [16]: Lipase C (LIPC), LIPC (gene 3990)
Kind of assay: LTEA_HepaRG_LIPC: Life Technologies and Expression Analysis (LTEA) Assay for Lipase C (LIPC) using HepaRG (AID 2283514). In short, it runs like this: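 In this multiplexed gene-expression screen, human HepaRG cultures received test chemicals for 48 h across eight concentrations with 100 uM highest, in duplicate. Values reflect LIPC mRNA induction or suppression versus DMSO vehicle, from normalized qRT-PCR.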

Read-out in assay [17]: Lipoprotein lipase (LPL), LPL (gene 4023)
Kind of assay: LTEA_HepaRG_LPL: Life Technologies and Expression Analysis (LTEA) Assay for Lipoprotein lipase (LPL) using HepaRG (AID 2283515). In outline: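 Concentration-response testing used half-log steps from 100 uM in 0.5% DMSO on human HepaRG cells, 48 h, duplicate wells. Phenobarbital 1 mM served as induction control; LPL mRNA was normalized to ACTB, GAPDH, POLR2A.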

Read-out in assay [18]: MicroRNA 122 (MIR122), gene 406906
Briefly: LTEA_HepaRG_MIR122: Life Technologies and Expression Analysis (LTEA) Assay for MicroRNA 122 (MIR122) using HepaRG (AID 2283516). Also: the transcript read is the microRNA miR-122. In short, it runs like this:
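qRT-PCR read-out (TaqMan, Fluidigm array), normalized to three housekeeping genes; HepaRG cells dosed 48 h at 8 concentrations up to 100 uM in 0.5% DMSO, duplicate; gain or loss fitted against DMSO baseline.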

Read-out in assay [19]: Glutathione S-transferase M3 (GSTM3), GSTM3 (gene 2947)
Briefly: LTEA_HepaRG_GSTM3: Life Technologies and Expression Analysis (LTEA) Assay for Glutathione S-transferase M3 (GSTM3) using HepaRG (AID 2283501). In short, it runs like this: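 Differentiated HepaRG cells in serum-free induction medium were exposed in duplicate for 48 h to 8 half-log concentrations up to 100 uM in 0.5% DMSO. GSTM3 mRNA was measured by TaqMan qRT-PCR, normalized to ACTB/GAPDH/POLR2A, and fitted bidirectionally versus DMSO.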

Sequence of Hypoxia-inducible factor 1-alpha (Homo sapiens) (Q16665 whole entry, looked up): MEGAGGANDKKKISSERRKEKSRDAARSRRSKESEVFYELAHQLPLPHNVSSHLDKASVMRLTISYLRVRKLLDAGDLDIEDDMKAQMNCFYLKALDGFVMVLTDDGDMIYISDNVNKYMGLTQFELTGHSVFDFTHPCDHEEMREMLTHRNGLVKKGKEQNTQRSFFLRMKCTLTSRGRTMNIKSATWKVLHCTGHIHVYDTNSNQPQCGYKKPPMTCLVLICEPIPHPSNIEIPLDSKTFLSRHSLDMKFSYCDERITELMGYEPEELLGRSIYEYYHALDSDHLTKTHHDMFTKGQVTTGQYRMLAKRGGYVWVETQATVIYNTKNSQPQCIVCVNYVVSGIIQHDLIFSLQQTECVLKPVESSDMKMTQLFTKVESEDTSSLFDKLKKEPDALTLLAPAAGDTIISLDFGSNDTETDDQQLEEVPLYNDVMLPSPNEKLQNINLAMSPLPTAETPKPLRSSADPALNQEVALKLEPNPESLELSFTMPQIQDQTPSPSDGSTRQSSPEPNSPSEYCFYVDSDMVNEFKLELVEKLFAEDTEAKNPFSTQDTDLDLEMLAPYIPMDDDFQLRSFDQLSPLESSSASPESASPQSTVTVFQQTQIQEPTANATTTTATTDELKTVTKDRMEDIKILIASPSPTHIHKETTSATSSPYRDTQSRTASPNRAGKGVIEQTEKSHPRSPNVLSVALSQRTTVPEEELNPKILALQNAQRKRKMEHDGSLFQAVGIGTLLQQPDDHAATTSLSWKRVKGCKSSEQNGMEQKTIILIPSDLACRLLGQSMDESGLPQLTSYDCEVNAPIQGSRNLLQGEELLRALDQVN

Consider `CC(=O)OC1CC(C)OC(C)O1` (stereo not given), for which the molecule was called inactive in [1], in assay [2], in [3], in [4], in assay [5] and in [6]. The molecule was called inactive (in assay [7]; in the assay with HGF (gene 3082); in [8]; in [9]; in assay [10]; in assay [11]). The result in assay [12], in [13], in [14], in [15], in [16] and in assay [17] was inactive. Moreover, in assay [18], the molecule was classed as inactive.
Regarding `Cc1cc(Cc2ccc(N)c(C)c2)ccc1N`, the molecule was classed as inactive in assay [1], in assay [2], in assay [3], in assay [4], in assay [19] and in assay [5]. Further, the molecule was classed as inactive (in assay [6]; in assay [7]; in the assay with HGF (gene 3082); in assay [8]; in assay [9]; in [10]). Further, the call in assay [11], in [12], in [14], in assay [15], in [16] and in [17] was inactive. Besides, in assay [18], the call was inactive.
For the molecule `S=c1[nH]c2ccccc2s1`, the molecule was classed as inactive in [1], in [2], in [3], in assay [4], in [19] and in assay [5]. The molecule was called inactive (in assay [6]; in assay [7]; with HGF (gene 3082); in assay [8]; in [9]; in assay [10]). For the same molecule, the result in assay [11], in assay [12], in assay [14], in [15], in assay [16] and in [17] was inactive. The call in assay [18] was inactive.
Regarding `Cc1cc(SC2=C(O)C[C@@](CCc3ccc(N)cc3)(C(C)C)OC2=O)c(C(C)(C)C)cc1CO`, the outcome in [1], in assay [2], in assay [3], in assay [4], in [19] and in assay [5] was inactive. For the same molecule, the result (in assay [6]; in the assay with HGF (gene 3082); in assay [9]; in assay [10]; in [11]; in [12]) was inactive. Besides, the molecule was called inactive in assay [13], in assay [14], in [15], in assay [16], in assay [17] and in assay [18]. Moreover, the AC50 in assay [7] was 16.8 µM (active); in [8], 4.02 µM (active).
Turning to `CC(C)c1cccc(C(C)C)c1NC(=O)NS(=O)(=O)c1cc(C(C)(C)O)co1`, the call in assay [1], in assay [2], in assay [3], in [4], in [19] and in assay [5] was inactive. For the same molecule, the outcome (in [6]; with HGF (gene 3082); in assay [9]; in [10]; in [11]; in assay [12]) was inactive. For the same molecule, the outcome in [14], in [15], in assay [16], in assay [17] and in [18] was inactive. In addition, the AC50 in [7] is 62 µM (active); in [8], 50 µM (active).
As for `CN(C)C(=O)NC1(c2ccccc2)CCN(CC[C@@]2(c3ccc(F)c(F)c3)CN(C(=O)c3ccccc3)CCO2)CC1`, the outcome in assay [1], in assay [2], in assay [4], in assay [19], in assay [5] and in [6] was inactive. For the same molecule, the molecule was classed as inactive (with HGF (gene 3082); in [9]; in assay [10]; in assay [11]; in [12]; in assay [15]). Besides, the molecule was classed as inactive in [18]. Also, the AC50 was 75.1 µM (active) in assay [3]; 47 µM (active) in assay [7]; 15.7 µM (active) in assay [8]; 27 µM (active) in assay [14]; 47 µM (active) in [16]; 31.8 µM (active) in [17].

(Values after PubChem BioAssay (EPA / NIEHS).)
